The term Inhibition denotes the relative decrease from the control value, in per cent.

Measured potencies and affinities stand elsewhere.

For one test, the system named is Staphylococcus aureus. The note with it: Concentration 20 uM; ASSAY_TEST Inhibition of Bacterial Growth; detection method Absorption (OD600); MEDIA CAMHB; plate type 384well; NBS; CORNING #3640; time 18 hr.
The next test deals with Escherichia coli. The note with it: Concentration 20 uM; ASSAY_TEST Inhibition of Bacterial Growth; detection method Absorption (OD600); MEDIA CAMHB; plate type 384well; NBS; CORNING #3640; time 18 hr.

Consider `CC(C)(C(=O)Nc1ccc(F)cc1)n1cc(-c2ccccc2F)cn1`, for which the Inhibition in the test with Staphylococcus aureus came to 21.36%; in the test on Escherichia coli it was 9.99%.
Taken in the same sequence, the figures for `Cc1ccc2cc(C3NC(=O)c4ccccc4N3)c(Cl)nc2c1` (centres undefined) were 11.87% and 10.17%.
Taken in the same sequence, the figures for `COc1ccc(Oc2ccc([C@@H](C)N(C)c3ncc4c(N)nc(N)nc4n3)cc2)cc1` were 53.21% and 13.92%.
Taken in the same sequence, the figures for `Nc1ncnc2c1ncn2C[C@@H](O)[C@@H](O)C(=O)O` [ERITADENINE] were 13.9% and 8.78%.
As for `CCS(=O)(=O)N(Cc1ccco1)Cc1cc2ccc(C)cc2nc1O`, the Inhibition in the test with Staphylococcus aureus was 9.79%; with Escherichia coli, -2.16%.
Taken in the same sequence, the figures for `COc1nc2ccc(Br)cc2cc1[C@@H](c1ccccc1)[C@@](O)(CCN(C)C)c1cccc2ccccc12.O=C(O)C(F)(F)F` were 17.15% and 2.08%.
In the same order, the values of `Cl.NCCCC(N)(C(=O)O)C(F)F.O` (centres undefined) [EFLORNITHINE HYDROCHLORIDE] are 10.2% and -2.06%.
On to `OCc1ccc(-c2cncc(Nc3cccc(Cl)c3)c2)cc1`, for which the Inhibition came to 14.66% in the test with Staphylococcus aureus and 10.9% with Escherichia coli.
Taken in the same sequence, the figures for `CC1CS(=O)(=O)CCN1/N=C/c1ccc([N+](=O)[O-])o1` (centres undefined) [NIFURTIMOX] were 33.42% and 6%.
In the same order, the values of `O=S(=O)(c1ccc(Cl)cc1)N1CCN(C(=S)NCc2ccco2)CC1` are 6.19% and -1.38%.
Taken in the same sequence, the figures for `CCCCc1ccc(NC(=O)Nc2ccc(O[C@H]3CCCC[C@@H]3N(C)c3ccccc3)c(F)c2)cc1` were 12.12% and 9.29%.
On to `CC(C)C(Oc1cccc2ccccc12)C(=O)O` (centres undefined), for which the Inhibition with Staphylococcus aureus is on record as 10.48%; in the test with Escherichia coli, -2.25%.
Taken in the same sequence, the figures for `Clc1ccc(CCNc2cc(-c3ccccc3)nc3ncnn23)cc1` were 16.06% and 4.96%.
Taken in the same sequence, the figures for `Cl.O=C(Nc1ccc(N2CCNCC2)nc1)c1oc(-c2ccccc2)nc1C(F)(F)F` were 15.48% and 0.64%.
Taken in the same sequence, the figures for `CCc1ccc(S(=O)(=O)Nc2cc(CN3CCN(CCC(C)C)CC3)ccc2C)cc1` were 21.02% and 13.04%.
`Nc1ncc(-c2ccc(C(F)(F)F)nc2)cc1-c1ccc(C(F)(F)F)nc1`: the figures for the Inhibition in the test with Staphylococcus aureus and with Escherichia coli were 3.63% and 7.53%, respectively.
In the case of `CCn1ncc2c(NC3CCOCC3)c(CNC(=O)c3ccnn3C)c(C)nc21`, the Inhibition in the test with Staphylococcus aureus was 5.59%; with Escherichia coli it was 3.03%.
In the same order, the values of `FC(F)(F)c1nnc2ccc(Cl)nn12` are 14.72% and 1.56%.
Taken in the same sequence, the figures for `Cc1ccc(S(=O)(=O)N2CCN(C(=O)c3cc(-c4ccccc4)n[nH]3)CC2)cc1` were 1.4% and 11.29%.
For `COc1cccc(CC(=O)N2CCC(n3c(C)nc4ccc(F)cc43)CC2)c1`, the results for the Inhibition in the test on Staphylococcus aureus and in the test with Escherichia coli were 21.64% and 9.91%, respectively.
In the same order, the values of `Cc1nc2ccccn2c1C(=O)NCc1ccc(Cl)cc1` are 22.95% and 5.6%.
Taken in the same sequence, the figures for `CS(=O)(=O)N1CCC(Cn2nc(Cc3cccc4ccccc34)c3c(N)ncnc32)CC1` were 11.53% and 3.3%.
`O=C(Nc1ccccc1-c1nc2c(C(=O)O)cccc2o1)c1ccccc1`: the results for the Inhibition in the test with Staphylococcus aureus and with Escherichia coli were 12.25% and -2.2%, respectively.
Taken in the same sequence, the figures for `CS(=O)(=O)Cc1nc2ccccc2oc1=O` were 30.23% and 5.17%.
In the case of `CCCCOC(=O)Nc1cc2nc(C3CCCCC3)[nH]c2cc1N1CCCC1`, the Inhibition in the test on Staphylococcus aureus is reported as 9.54%; with Escherichia coli, -0.47%.
Turning to `Nc1ncc(-c2cn[nH]c2)cc1-c1nc2cc(Cl)cnc2[nH]1`, the Inhibition is reported as -0.61% with Staphylococcus aureus and 5.12% in the test with Escherichia coli.
In the same order, the values of `Cc1cc(Nc2ccc(C(F)(F)F)cc2)n2ccnc2n1` are 20.89% and 9.89%.
Turning to `Cc1ccc(-c2nc(CN(Cc3ccccn3)C(C)C)cs2)o1`, the Inhibition is listed as 63.05% with Staphylococcus aureus and 8.22% in the test on Escherichia coli.
On to `CC(C)(C)OC(=O)N1CCC(Cn2nc(-c3cnc4ccccc4c3)c3c(N)ncnc32)CC1`, for which the Inhibition with Staphylococcus aureus came to 18.54%; in the test with Escherichia coli, 10.38%.
Consider `Cc1cnc(N2CCN[C@@H](Cc3ccccc3)C2)nc1Oc1ccc(-n2ccnc2)cc1.Cl`, for which the results for the Inhibition in the test on Staphylococcus aureus and in the test on Escherichia coli were 11.48% and -1.63%, respectively.
Taken in the same sequence, the figures for `O=C(OCc1ccccc1)N1CCC(c2cc(-c3ccncc3)c(-c3ccc(F)cc3)[nH]2)CC1` were 3.21% and 4.05%.
Taken in the same sequence, the figures for `CN(C(=O)c1cc2c(-c3cncnc3)cccc2[nH]1)c1ccccc1` were 12.46% and 10.65%.
As to `CCN(CC)C(=O)N1CCN(C)CC1` [DIETHYLCARBAMAZINE], the Inhibition in the test on Staphylococcus aureus is 20.12%; in the test on Escherichia coli, 7.97%.
`COc1ccc(C2=NCCN2)cc1-c1cn(-c2cccc(C3=NCCN3)c2)nn1.O=C(O)C(F)(F)F.O=C(O)C(F)(F)F`: the Inhibition with Staphylococcus aureus is listed as 20.97%; in the test on Escherichia coli, 10.7%.
In the same order, the values of `CC(C)(C)c1ccc(N[C@@H]2CCCC[C@H]2NC(=O)c2ccco2)cc1` are 7.06% and 10.16%.
Regarding `OC[C@H]1O[C@@H](n2c3ccc(Cl)cc3c3c(-c4cc5ccccc5o4)ncnc32)C(O)[C@H]1O` (some centres undefined), the Inhibition came out at 9.2% with Staphylococcus aureus and 8.79% in the test with Escherichia coli.
For `CC1(COc2ccc(N3CCC(Oc4ccc(OC(F)(F)F)cc4)CC3)cc2)Cn2cc([N+](=O)[O-])nc2O1` (centres undefined), the figures for the Inhibition in the test on Staphylococcus aureus and in the test on Escherichia coli were 13.25% and 11.79%, respectively.

The values above are taken from ChEMBL document CHEMBL4513149, “CO-ADD screening of MMV (CH) - MMV compounds” (2021).
